# Bioassay records as filed in PubChem BioAssay.
# SARS PLpro yeast = SARS-CoV PLP inhibition in yeast | S. cerevisiae expressing SARS-CoV PLpro, growth rescue | AID 485353 | Potency, µM (series often up to 32.9 µM), without a hit: at the highest dose activity, positive = growth rescue, hits mostly activators | hit rate 0.19% among 330,000; calls by dose curve; note: potency is the fitted concentration of half-maximal effect; 0% is about no effect; nearly all actives have a fitted effect of over 55% in size
# Lassa entry inh = Lassa virus entry inhibition; AID 540256; hit rate 1.2% among 300,000; Potency, µM (titrated, usually from 37.9 µM), inactives show top-dose activity change, negative = inhibition, most hits filed as inhibitors; Lassa virus pseudotype entry inhibition, cell reporter; calls by dose curve; tested in HEK293 cells; note: potency is the fitted concentration of half-maximal effect; % is set by controls: 0 for no effect and ±100 for the full control effect; nearly all actives have a fitted effect of over 50% in size
# HCV inh = HCV inhibition; Huh7.5.1 HCVcc-Cre infection, luciferase reporter, 44 h; Potency, µM (series often up to 41.8 µM), for inactives: top-dose activity change, negative = inhibition, usual class: inhibitors; hit rate 3.4% among 340,000; AID 651820; active = well fitted inhibition curve with a large enough effect; inconclusive = small, poorly fitted or top-dose-only effect, or another doubt; inactive = no such curve, though single readings can be large or run the other way; note: potency is the fitted concentration of half-maximal effect; % is set by controls: 0 for no effect and ±100 for the full control effect
#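 HCVcc-Cre virus at an moi near 0.5 was added right after compound to cells cultured 4 h from seeding (1,000 cells/well). Luciferase activity was determined 44 h later, 15 min after substrate addition at RT.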
# FMDV inh = antivirals against foot and mouth disease virus; AID 1159524; Potency, µM (highest dose often 57.9 µM), for the others: at the top dose activity change, negative = inhibition, most hits filed as inhibitors; FMDV antiviral cell-based qHTS; hit rate 1.2% among 410,000; calls by dose curve; tested in HEK293T cells; note: read-out not given here; potency is the fitted concentration of half-maximal effect; % is set by controls: 0 for no effect and ±100 for the full control effect; nearly all actives have a fitted effect of over 45% in size
# HCMV inh = blocks human cytomegalovirus replication | HFF cells, HCMV-luciferase reporter, 72 h; hits give low values | activity change, negative = inhibition, % at 57.5 µM | hit rate 4.5% among 410,000 | AID 1259415; in the data active = activity change below about -60%; inconclusive = no clear call, values can overlap the other calls; inactive = above about -39%; note: % is set by controls: 0 for no effect and ±100 for the full control effect
#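 Screen run at 2 compound doses on HFFs infected with reporter HCMV, MOI 1 PFU/cell. Luciferase activity from cell lysates at 72 h post infection gave inhibition relative to buffer-only and Salinomycin wells.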
# MARV entry inh = inhibitors of Marburg virus binding or cell entry; Marburg virus pseudotyped entry inhibition, cell reporter; Potency, µM (doses to about 37.8 µM), inactives show top-dose activity change, negative = inhibition, actives largely listed as inhibitors; hit rate 1.8% among 300,000; calls by dose curve; tested in HEK293 cells; note: potency is the fitted concentration of half-maximal effect; % is set by controls: 0 for no effect and ±100 for the full control effect
# * = called active by the depositor; ? = inconclusive; . = not tested or not shown; ! = not active in a repeat; [ ] = dose if it differs, or a comment. Shown are actives, neighbours in structure and some others; about 8% of the full set was active somewhere.
SMILES,SARS PLpro yeast,Lassa entry inh,HCV inh,FMDV inh,HCMV inh,MARV entry inh
COc1cc(NC(=O)c2cc(S(=O)(=O)N3CCC(C)CC3)cn2C)cc(OC)c1OC,.,1.3%[46.1 µM],.,29.3%,-102.3*,.
NC(=O)CCn1c(C(=O)c2ccc(Cl)cc2)c2ccccc2[n+]1[O-],6.4%,.,11.4%,2.4%,-88.1*,.
O=C1Nc2ccccc2/C1=C\C(=O)c1ccccc1,-10.6%,.,16.9%,31.6µM*,-30.4,.
CSc1ccc(C(=O)C2CCCN(C(=O)CN3CCOC3=O)C2)cc1 (stereo unspecified),-3.4%,0.5%,.,6.0%,7.6,9.3%
Oc1ccc(-c2csc(Nc3ncccn3)n2)cc1O,0.2%,?,11.2µM*,-74.7%,110.9,?
COc1cccc(N2CCN(C(=O)C3CCN(S(=O)(=O)c4cn(C)cn4)CC3)CC2)c1,.,-8.1%[46.1 µM],.,-10.9%,-29.4,.
Cc1ccc(Cc2nc3ccccc3nc2SCC(=O)NCCC(C)C)cc1,.,-13.1%[46.1 µM],.,-1.9%,8.8,.
CCOc1ccc(S(=O)(=O)Nc2cccc(-c3ccc(OCC)nn3)c2)cc1,.,-22.3%[46.1 µM],.,-21.3%,?,.
O=C(Nc1nc2ccc(Cl)cc2s1)c1ccco1,-15.4%,11.2µM*,5.6%,-19.8%,42.9,?
Cc1cccc(N2CCN(C(=O)c3cccc(-n4c(C)nc5cccnc54)c3)CC2C)c1 (stereo unspecified),.,?,.,17.8µM*,?,.
COCCN1C(=O)c2oc3ccc(C)cc3c(=O)c2C1c1ccc(C(=O)OC)cc1 (stereo unspecified),.,14.0%[46.1 µM],.,-1.3%,?,9.5%[46.1 µM]
COC(=O)c1sc2nc(C)nc(SCC(=O)Nc3sccc3C(N)=O)c2c1C,1.0%,.,11.2µM*,?,?,.
CCOc1ccccc1C1CC(=O)NC(SCC)=C1C#N (stereo unspecified),3.2%,-17.4%,-17.8%,.,12.4,2.3%
O=C(Nc1ccc(-c2csc(Nc3ccccc3)n2)cc1)c1ccccc1,-0.8%,.,?,-20.5%,-63.1*,.
CC(NC(=O)c1ccco1)c1nnc2n1CCN(Cc1ccc(Cl)cc1)CC2 (stereo unspecified),.,.,.,1.9%,.,.
Cn1c(=O)c(NCCc2ccccc2)c2c3c(cccc31)C(=O)c1ccccc1-2,-11.0%,-0.9%,?,0.0%,-9.7,-12.1%
Cc1[nH]nc(-c2ccc(O)c(C)c2O)c1Oc1ccccc1,-16.3%,13.5%,?,-21.1%,-38.1,26.8%
COc1ccc(C2(C(=O)NCC3Cc4cccc(-c5nc(C)cnc5C)c4O3)CCCC2)cc1 (stereo unspecified),.,.,.,-8.6%,.,.
CCOC(=O)C[C@@H](C#N)c1cn(C)c2ccccc12,.,.,.,.,.,-17.8%
S=c1[nH]nc(Cc2ccc(Br)cc2)n1/N=C/c1ccc(Cl)cc1,0.6%,?,9.6%,-19.6%,-66.7*,?
CC(=O)CCC(=O)NC1CCCc2c1cnn2-c1ccc(C(C)(C)C)cc1 (stereo unspecified),-1.7%,.,?,?,?,.
COc1cc(CCNC(=O)c2ccc3c(c2)c(C)c(C)n3Cc2cccc(C)c2)cc(OC)c1OC,.,-11.6%[46.1 µM],.,?,-35.9,.
O=C(NNC1=NS(=O)(=O)c2ccccc21)c1ccc([N+](=O)[O-])cc1,3.9%,7.94µM*,12.9%,-21.8%,-14.9,?
CN(C)CCCNc1ncnc2oc(-c3ccccc3)c(-c3ccccc3)c12,0.4%,?,3.55µM*,-22.7%,?,8.91µM*
O=C(NC1(C(=O)NC2CCCCC2)CCCCC1)c1ccccn1,-1.9%,7.4%,12.1%,6.5%,57.0,23.5%
SMILES,SARS PLpro yeast,Lassa entry inh,HCV inh,FMDV inh,HCMV inh,MARV entry inh
CCOc1cc(Cl)c(NC(C)=O)cc1OCC,5.1%,10.1%,?,-18.8%,-63.1*,7.9%
CCOc1ncccc1C(=O)Nc1cc(S(=O)(=O)N(CC)CC)ccc1N1CCOCC1,-3.0%,.,?,?,-65.9*,.
Cc1ccc(-n2ncc3c(N4CCCCC4)ncnc32)cc1,.,?,.,?,-100.5*,.
COCCNC(=O)c1ccc2c(=O)n(Cc3ccco3)c(SCC(=O)NC3CCCCC3)nc2c1,3.9%,3.6%,?,-3.2%,0.3,21.4%
CC(=O)c1ccc(N2CCN(CC(O)COC(c3ccccc3)c3ccccc3)CC2)cc1 (stereo unspecified),3.6%,0.4%[46.1 µM],3.98µM*,-18.6%,11.8,?
Oc1ccc(-c2nc3ccccc3s2)cc1,-4.5%,.,13.8%,7.4%,62.7,.
O=C(CN(c1cccc(Br)c1)S(=O)(=O)c1ccccc1)N/N=C/c1cc([N+](=O)[O-])ccc1O,.,?,?,?,-93.6*,?
COc1ccc(/C=C2\SC(=O)N(CCNC(=O)Cc3coc4cc(OC)ccc34)C2=O)cc1,-6.6%,-19.0%,?,0.0%,-102.5*,12.9%
O=C(c1ccco1)N1CCN(C(=O)c2ccccc2OCc2ccccc2)CC1,2.4%,?,0.0%,-0.5%,-18.4,2.7%
CN=C(c1ccco1)n1c(=S)nc(-c2ccco2)n(C)c1=S,4.5%,7.2%,11.2µM*,7.0%,73.3,-1.6%[46.1 µM]
CCOC(=O)c1ccc2c(c1)nc(COc1ccc3ccccc3c1)n2CC,7.7%,?,-20.7%,-15.7%,-36.0,4.61µM*
CCC1CN2CCc3cc(OC)c(OC)cc3C2CC1CC1NCCc2cc(OC)c(OC)cc21 (stereo unspecified),.,.,.,0.0%,.,.
COc1cc(/C=N/Nc2nc(Nc3ccccc3)nc(-n3nc(C)cc3C)n2)cc(OC)c1OC,-1.9%,16.4µM*,2.82µM*,-12.1%,-11.6,7.31µM*
O=C(O)c1ccc(N=Nc2c(O)[nH]c3ccccc23)cc1,-0.3%,5.01µM*,0.3%,?,14.8,1.78µM*
COc1ccc(NC(=O)CSc2nc3ccccc3c(=O)n2CCCO)cn1,-1.0%,.,5.5%,-13.8%,-1.7,.
COc1ccc(S(=O)(=O)N2CCOCC2)cc1N(C)S(=O)(=O)c1ccc(C)cc1,-3.2%,-14.2%,5.5%,-15.5%,?,-18.5%
O=C(CCN1C(=O)C2C3C=CC(C3)C2C1=O)Nc1nccs1 (stereo unspecified),0.4%,4.6%,24.7%,-15.5%,-69.0*,29.5%
CNC[C@H](CC1CCCCC1)NC[C@H](Cc1ccccc1)NCCC12CC3CC(CC(C3)C1)C2,-6.8%,.,1.1%[8.37 µM],31.6µM*,-105.0*,.
O=C(NNC(=O)c1cc(F)c(F)cc1Cl)c1ccc(NS(=O)(=O)c2cccs2)cc1,-2.6%,.,-7.1%,3.1%,-3.8,.
CC1CCN(c2ccc(-c3cccc(NC(=O)C(F)(F)F)c3)nn2)CC1,-0.3%,2.24µM*,-19.6%,15.8µM*,-4.1,?
C=C[C@H](O)Cc1c(C)n[nH]c1C,.,.,.,.,.,0.7%
